The list is not random: actives were taken first. Their share in the collection is about 18%.
LDHA block – qHTS assay for inhibitors of human lactate dehydrogenase; AID 1347041, 2019; actives 0.15% (n = 480,000); L-lactate dehydrogenase A chain (Homo sapiens), P00338; purified LDHA, NADH/diaphorase-resazurin fluorescence; stronger effect = lower value; activity change, % (values are at about 110 or 230 µM); in the data active means activity change below about -30%; inconclusive means mostly about -25% to -30%;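 further: plate controls were DMSO wells for no effect and wells without enzyme for full effect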
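Enzyme activity of human lactate dehydrogenase 5 (2 nM; 0.06 mM NADH, 0.2 mM pyruvate, 5 min, RT) is measured via a resazurin/diaphorase fluorescence readout of residual NADH.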
VP16 counter – VP16 counterscreen qHTS for inhibitors of ROR gamma transcriptional activity; Drosophila S2 Gal4-VP16 UAS-luciferase, luminescence, 20 h; Potency, µM (doses to about 53.6 µM), inactives show at the top dose activity, negative = inhibition, usual class: inhibitors; actives 3.5% (n = 310,000); AID 2546, 2010;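 further: Gal4-VP16 expression switched on by copper sulfate through the metallothionein promoter; potency means the concentration at half of the fitted maximal effect; nearly all actives have a fitted effect of over 50% in size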
DT40 TDP1 CPT – qHTS for Inhibitors of human tyrosyl-DNA phosphodiesterase 1 (TDP1): qHTS in cells in presence of CPT. chicken DT40 Tdp1-/-;hTDP1 cells + 20 nM CPT, ATP luminescence, 48 h. Potency, µM (doses to about 46.2 µM), for inactives: at the highest dose activity change, negative = growth inhibition, most hits filed as inhibitors. actives 12% (n = 420,000); further: potency means the concentration at half of the fitted maximal effect; nearly all actives have a fitted effect of over 55% in size
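Chicken DT40 Tdp1-/- cells complemented with human TDP1, 400 cells/well, exposed to compounds plus 20 nM camptothecin for at least 48 h at 37 C; viability read as ATP content by CellTiter-Glo luminescence.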
IL-1B inflam inh – qHTS for Inhibitors of Inflammasome Signaling: IL-1-beta AlphaLISA Primary Screen; activity change, % at 57.5 µM; THP-1 LPS/ATP IL-1B secretion, AlphaLISA, 16 h; stronger effect = lower value; actives 4.7% (n = 360,000); AID 743279, 2014; in the data active means activity change below about -50%; inconclusive means mostly about -30% to -49%
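THP-1 cells pretreated 1 hr with compounds (up to 57.5 uM final), then stimulated with LPS (250 ng/mL final) plus ATP (1.25 mM final); secreted IL-1B measured by AlphaLISA after 16 hr, decreased signal indicating inhibition.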
TDP1 cell noCPT – qHTS for Inhibitors of human tyrosyl-DNA phosphodiesterase 1 (TDP1): qHTS in cells in absence of CPT; AID 686978, 2013; Potency, µM (series often up to 46.2 µM), without a hit: top-dose activity change, negative = growth inhibition, usual class: inhibitors; actives 15% (n = 420,000); DT40 Tdp1-/- hTDP1 cells, no CPT, ATP luminescence, 48 h; further: potency means the concentration at half of the fitted maximal effect; nearly all actives have a fitted effect of over 55% in size
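Seeded 400 DT40-hTDP1 cells/well (vehicle DMSO, no 20 nM CPT); pinned compounds; ≥48 hr at 37 °C; CellTiter-Glo luminescence as viability measure.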
RORg inh – qHTS for inhibitors of ROR gamma transcriptional activity; Nuclear receptor ROR-gamma (Mus musculus), P51450; Drosophila S2 Gal4-RORgamma UAS-luciferase reporter, 20 h; Potency, µM (highest dose often 53.6 µM), without a hit: at the top dose activity change, negative = inhibition, actives largely listed as inhibitors; actives 5.4% (n = 310,000); further: potency means the concentration at half of the fitted maximal effect; nearly all actives have a fitted effect of over 60% in size
Target sequence (P51450 whole entry, looked up, the tested form may be a part): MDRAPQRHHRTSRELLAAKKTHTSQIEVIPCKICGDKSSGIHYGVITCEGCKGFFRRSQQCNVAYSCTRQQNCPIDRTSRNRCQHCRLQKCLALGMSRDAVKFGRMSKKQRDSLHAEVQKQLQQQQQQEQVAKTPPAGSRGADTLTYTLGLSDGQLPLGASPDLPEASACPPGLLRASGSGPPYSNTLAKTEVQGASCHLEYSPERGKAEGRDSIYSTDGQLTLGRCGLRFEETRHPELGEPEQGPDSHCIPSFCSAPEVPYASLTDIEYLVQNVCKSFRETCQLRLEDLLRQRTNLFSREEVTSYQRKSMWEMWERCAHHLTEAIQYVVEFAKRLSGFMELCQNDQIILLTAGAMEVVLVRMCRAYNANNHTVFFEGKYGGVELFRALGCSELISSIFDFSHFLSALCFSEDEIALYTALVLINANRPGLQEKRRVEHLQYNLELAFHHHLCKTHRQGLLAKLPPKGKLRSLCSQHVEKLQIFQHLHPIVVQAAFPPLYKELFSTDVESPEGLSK
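Drosophila S2 cells stably expressing Gal4-DBD/mouse RORγ fusion under metallothionein promoter plus UAS-luciferase; compound 1 h, then 700 uM CuSO4 induction for 20 h at ambient temperature; inhibition read as reduced luminescence.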
* = called active by the depositor; ? = inconclusive; / = no result given; [ ] = dose if it differs, or a comment. Unless noted, the call rests on the fitted dose curve; in most records, active means well fitted curve in the direction sought with a large enough effect; inconclusive means small, poorly fitted or top-dose-only effect, or another doubt; inactive means no such curve, though single readings can be large; an effect the other way counts as inactive or inconclusive. Unless noted, on the % scale 0 is the no-effect control and ±100 the full control effect.

SMILES | LDHA block | VP16 counter | DT40 TDP1 CPT | IL-1B inflam inh | TDP1 cell noCPT | RORg inh
CCCc1nc2oc3c(NCCN(C)C)ncnc3c2c2c1CCCC2 | 0.6 | -16.1% | 18.4µM* | 0.0 | 16.4µM* | -25.6%
COc1ccc(C(NC(=O)C(C)C)c2ccc3cccnc3c2O)cc1 (stereo not drawn) | 18.8 | 6.31µM* | 0.731µM* | 137.9 | 0.461µM* | 2.24µM*
Cn1nc(-c2ccccc2)c(N2CCCCC2)cc1=O | -13.7 | 8.7% | -3.9% | -4.5 | ? | -29.5%
CC1CCCC(NC(=O)C2N(CCCN3CCCC3)C(=O)C3C(C(=O)Nc4ccc(Cl)cc4)C4C=CC32O4)C1C (stereo not drawn) | 2.2 | 15.6% | -21.6% | -65.2* | ? | -19.6%
CC(C)c1ccc(-c2csc(N=C(N)N)n2)cc1 | 1.0 | / | / | / | / | /
Cc1cc(C)c(/C=C/c2onc(C)c2S(=O)(=O)N2CCC(C(=O)N3CCN(c4ccccc4)CC3)CC2)c(C)c1 | 7.0 | / | 16.4µM* | / | 13µM* | /
O=C(NCc1ccccc1CN1CCCC1)C1CCN(S(=O)(=O)c2ccc(F)c(F)c2)CC1 | -6.8 | / | -16.1% | -50.5* | -22.1% | /
COC(=O)/C(=C1/Oc2cc(C)oc(=O)c2S1)C(F)(F)F | -2.2 | 1.12µM* | 2.31µM* | -102.1* | 2.06µM* | 0.708µM*
Cc1ccc(-c2c(C(N)=O)c(C)nc3sc4c(c23)CCC4)cc1 | -6.8 | / | / | / | / | /
Cc1nc(-c2ccccn2)sc1C(=O)Nc1ccc(Cl)c(Cl)c1 | -2.4 | -0.1% | ? | -9.0 | 14.6µM* | 5.9%
NC(=O)c1c(NC(=O)c2ccccc2)sc2c1CCN(Cc1ccccc1)C2 | 1.5 | ? | ? | -10.7 | ? | -13.3%
CCNC(=S)NNc1nc(N2CCCCC2)nc(N2CCOCC2)n1 | -1.7 | ? | 3.6% | 17.0 | 0.6% | 14.1µM*
COc1ccc(Cn2nc(-c3ccccc3)c(N3CCCCC3)cc2=O)cc1 | 1.1 | -13.8% | ? | -231.5* | 11.6µM* | ?
O=C(Nc1ccc(Cl)c(Cl)c1)C1C2C=CC3(O2)C1C(=O)N(CCN1CCCCC1)C3C(=O)NC1CCCCC1 (stereo not drawn) | -6.3 | -3.4% | ? | -81.0* | ? | -1.5%
CC(C)(O)C#Cc1ccc(C2NCCS2)cc1 (stereo not drawn) | 0.1 | / | / | / | / | /
CCOc1ccc(NC(=O)c2cc(=O)c3cc(C)ccc3o2)cc1OC | -1.4 | / | / | / | / | /
Cc1ccccc1Cn1cnc(NS(=O)(=O)c2c(C)n[nH]c2C)n1 | -14.3 | / | / | / | / | /
CCOc1ccc(C(=O)Nc2ccc(N3CCN(C(C)=O)CC3)cc2)cc1[N+](=O)[O-] | -8.6 | -0.3% | ? | -1.0 | ? | 11.7%
O=C(C1=C[C@@H](c2ccc(Br)cc2)C[C@@H](OCc2ccc(CO)cc2)O1)N1CCN(Cc2ccccc2)CC1 | -0.5 | -4.0% | ? | ? | 23.1µM* | 41.6%
CCN(Cc1cc2cc(OC)ccc2[nH]c1=O)C(=O)c1ccco1 | 10.9 | / | / | / | / | /
Oc1ccc(/C=C/c2cc(-c3ccccc3)cc(-c3ccccc3)[o+]2)cc1 | 10.3 | / | / | / | / | /
O=C(Nc1ccc(Cl)cc1F)C12CC3CC(CC(C3)C1)C2 | 13.1 | / | / | / | / | /
CN(C)CCNC(=O)c1cc2c(=O)n(C)c3ccccc3c2n1C | 1.5 | 1.7% | -18.3% | -20.0 | -26.0% | -13.1%
Cc1ccc2c(c1)B(O)c1cc(C)ccc1O2 | 5.9 | / | / | / | / | /
COC(=O)c1sc(=S)n(-c2cc(Cl)ccc2C)c1N | 0.4 | / | / | / | / | /
SMILES | LDHA block | VP16 counter | DT40 TDP1 CPT | IL-1B inflam inh | TDP1 cell noCPT | RORg inh
CC(C(=O)N1CCCCCC1)N1CCC(c2nc3ccccc3o2)CC1 (stereo not drawn) | 1.4 | / | / | / | / | /
Cc1ccccc1NC(=O)Cn1c(=O)n(CCC(=O)N2CCc3ccccc3C2)c(=O)c2ccccc21 | -5.6 | / | 16.4µM* | / | 14.6µM* | /
O=c1[nH]cccc1NS(=O)(=O)c1ccc(Cl)cc1 | 1.5 | / | / | / | / | /
CCCn1c(Cc2ccccc2)n[nH]c1=S | -9.0 | ? | -3.2% | 22.0 | -6.3% | 15.8µM*
CCN1CCN(CCOc2ccc3c(=O)c(-c4ccc(Cl)cc4)coc3c2)CC1 | 1.5 | / | / | / | / | /
COc1ccc(-c2noc(CCC(=O)Nc3cc(OC)ccc3OC)n2)cc1 | 4.1 | -9.9% | -25.0% | -5.7 | 20.6µM* | 0.4%
Cc1cccc(N2CCN(C(=O)c3cc4c(=O)n(C)c5ccccc5c4s3)CC2C)c1 (stereo not drawn) | -5.6 | / | ? | / | 2.31µM* | /
CCCN(CCC)C(=O)COc1ccc2c(C)cc(=O)oc2c1 | 0.8 | / | / | / | / | /
CCOC(=O)c1cnc2cc(C(F)(F)F)ccc2c1N1CCN(c2cccc(Cl)c2)CC1 | 3.3 | / | ? | / | 23.1µM* | /
COC(=O)[C@@]12C[C@@H](CC(=O)NCCc3ccccc3OC)C(=O)N(Cc3ccc4c(c3)OCO4)C1=CCC(C)(C)C2 | -0.3 | / | ? | ? | ? | /
CN1c2cccc3cccc(c23)N(C)C1c1cccs1 | 13.7 | -23.4% | -3.7% | 2.2 | -14.0% | -25.5%
Cc1nc2cc(NC(C)C(=O)Nc3ccc(C(C)(C)C)cc3)ccc2o1 (stereo not drawn) | 17.8 | / | / | / | / | /
C#CCN1C=CC(=O)[C@@H](OC(=O)Nc2ccccc2Br)[C@H]1c1ccccc1Br | -3.3 | / | 23.1µM* | -17.1 | ? | /
Cn1c(=O)c2c(nc(CN3CCCCC3)n2Cc2c(F)cccc2Cl)n(C)c1=O | -15.3 | 2.4% | ? | 12.4 | 23.1µM* | -20.1%
COc1ccc(-n2c(=O)[nH]c3cc(C(=O)NCCc4ccc(Cl)cc4)ccc3c2=O)cc1OC | -0.2 | -29.9% | 23.1µM* | 11.6 | 14.6µM* | ?
Cc1sc(NC(=O)c2ccco2)c(CN2CCN(Cc3ccccc3)CC2)c1C | 1.5 | -8.2% | 11.6µM* | -79.8* | 11.6µM* | 15.9%
COC(=O)c1cccc(NC(=O)Nc2ccc(Cl)c(Cl)c2)c1 | 3.9 | 1.1% | 18.4µM* | -85.1* | ? | ?
CCc1nc2ccc(C(=O)NCCOc3ccc(OC)cc3)cn2c1N(CC)CCOC | -2.2 | / | ? | -15.8 | ? | /
CN1C=CC(=O)[C@@H](OC(=O)Nc2ccc(Br)cc2)[C@H]1c1ccccc1Br | 0.1 | / | ? | -6.7 | 14.6µM* | /
COc1ccc(-c2cnc(C)o2)cc1S(=O)(=O)Nc1c(C)cc(C)cc1C | -5.2 | / | 16.4µM* | / | 23.1µM* | /
COc1ccc(CNc2oc(/C=C/c3ccc(F)cc3)nc2C#N)cc1 | 0.9 | / | / | / | / | /

Screens (PubChem)
